According to the supplement of paper PMC10646978:
± gives the standard deviation.

How the values were obtained:
Conditions in all cases: modulator concentration 10 µM
[1] = test system: RAW-Dual (murine macrophage reporter line); test: NF-kB reporter (SEAP) activity fold change vs agonist alone; higher = enhanced NF-kB activity
How it was run: (§1)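 Overnight stimulation with a PRR agonist followed pre-incubation for 1 hour at 37 °C with compound at 10 μM final. This was done in RAW-Dual murine macrophage reporter cells seeded at 50 000 per well in 384-well plates. NF-κB (SEAP, QUANTI-Blue absorbance at 620 nm) and IRF (Lucia luciferase, QUANTI-Luc luminescence) were read from the supernatant. Each reporter's fold change relative to the mean agonist-only control on the same plate was averaged over replicate plates.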

[2] = test system: RAW-Dual (murine macrophage reporter line); test: IRF reporter (Lucia luciferase) activity fold change vs agonist alone; higher = enhanced IRF activity
How it was run: as §1

[3] = test system: RAW-Dual (murine macrophage reporter line); test: viability score (confluency relative to resting cells, overnight) (fraction); higher = more viable, active = viable (0.7 or more)
How it was run: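 Confluency was the readout: RAW-Dual macrophages were imaged with IncuCyte after an overnight exposure to compound at 10 μM final. IncuCyte software produced two masks over all imaged wells. The viability score expresses confluency against resting cells, and both masks had to exceed 70% of resting cells for a compound to meet the cutoff.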

[4] = agonist: CpG ODN 1826 0.5 ug/mL

SMILES	NF-kB reporter [1, 4]	NF-kB reporter ([1]; agonist: LPS 0.1 ug/mL)	NF-kB reporter ([1]; agonist: MPLA […])	IRF reporter ([2]; agonist: 3'3'-cGAMP 10 ug/mL)	IRF reporter ([2]; agonist: LPS 0.1 ug/mL)	IRF reporter ([2]; agonist: MPLA […])	viability score [3]
Cl.O=C1c2cccc3c2C(CCC3)CN1C1CN2CCC1CC2 (centres undefined)	0.77 ± 0.21	0.704 ± 0.044	0.825 ± 0.058	0.557 ± 0.035	0.718 ± 0.086	0.924 ± 0.14	0.987 (active)
NC(=NOC(=O)c1ccc2nsnc2c1)c1ncon1	1.04 ± 0.17	0.965 ± 0.084	0.905 ± 0.088	0.922 ± 0.035	1.05 ± 0.11	1.18 ± 0.12	0.996 (active)
OCC(O)CN1CCN(c2ccccc2)CC1 (centres undefined)	1.06 ± 0.091	1.03 ± 0.12	1.02 ± 0.039	1.03 ± 0.064	0.991 ± 0.11	0.982 ± 0.17	0.996 (active)
NC(=O)CC[C@@H](N)C(=O)O	1.16 ± 0.31	1.05 ± 0.059	0.953 ± 0.068	0.946 ± 0.046	1.37 ± 0.2	1.23 ± 0.17	1.01 (active)
CS(=O)(=O)N(CC(=O)NC1CC1)c1cccc2ccccc12	1.04 ± 0.095	1.01 ± 0.12	0.901 ± 0.056	1 ± 0.039	1.59 ± 0.35	1.16 ± 0.17	1.01 (active)
CCCc1nc2ccccc2n1C(=O)C=CC(=O)O	0.789 ± 0.061	0.833 ± 0.06	1.13 ± 0.17	0.981 ± 0.046	1.46 ± 0.12	1.59 ± 0.16	1 (active)
Cl.Clc1ccc2nsnc2c1NC1=NCCN1	0.8 ± 0.14	0.932 ± 0.14	0.993 ± 0.076	0.791 ± 0.066	0.995 ± 0.17	1.06 ± 0.23	1 (active)
CC(C)(C)NCC(=O)Nc1ccc(S(N)(=O)=O)cc1	0.762 ± 0.061	0.821 ± 0.064	1.06 ± 0.091	1.02 ± 0.049	1.52 ± 0.098	1.7 ± 0.2	0.997 (active)
CCOC(=O)C(CCc1ccccc1)NC1CCc2ccccc2N(CC(=O)O)C1=O.Cl (centres undefined)	1.13 ± 0.28	1.04 ± 0.072	1.05 ± 0.079	0.967 ± 0.04	1.24 ± 0.15	1.33 ± 0.21	1 (active)
CCc1cccc2c3c([nH]c12)C(CC)(CC(=O)O)OCC3 (centres undefined) [Prestw-231]	0.957 ± 0.25	0.995 ± 0.066	1.19 ± 0.15	0.926 ± 0.039	1.24 ± 0.15	1.32 ± 0.24	0.989 (active)
COc1cc2nccc(Oc3ccc(NC(=O)Nc4cc(C)on4)c(Cl)c3)c2cc1OC	0.178 ± 0.022	0.66 ± 0.062	0.639 ± 0.057	0.626 ± 0.028	0.938 ± 0.066	1.02 ± 0.1	1 (active)
Cc1onc(-c2ccccc2)c1-c1ccc(S(N)(=O)=O)cc1	1.64 ± 0.26	1.08 ± 0.4	1.25 ± 0.3	1.02 ± 0.031	1.02 ± 0.2	0.898 ± 0.11	0.98 (active)
Clc1ccc2c(c1)C(N1CCNCC1)=Nc1ccccc1O2	0.996 ± 0.26	1.02 ± 0.066	0.969 ± 0.07	0.893 ± 0.03	1.2 ± 0.25	1.28 ± 0.13	0.637 (inactive)
COc1ccc(-n2cnc3cc(NC(C)=O)ccc32)cc1	0.978 ± 0.18	0.973 ± 0.089	0.885 ± 0.07	0.861 ± 0.025	1.19 ± 0.15	1.14 ± 0.12	1.01 (active)
COc1ccc(C=NNC(=O)C2COc3cc4ccccc4cc3O2)c(O)c1 (centres undefined)	0.993 ± 0.094	0.966 ± 0.054	0.98 ± 0.079	0.956 ± 0.031	1.31 ± 0.18	1.1 ± 0.15	1.01 (active)
CN1CCN2c3ccccc3Cc3ccccc3C2C1.Cl (centres undefined)	1 ± 0.14	1.07 ± 0.34	0.835 ± 0.058	0.68 ± 0.032	1.32 ± 0.3	1.2 ± 0.13	0.307 (inactive)
NC(=O)c1ncn(C2OC(CO)C(O)C2O)c1O (centres undefined)	0.931 ± 0.076	0.895 ± 0.088	0.917 ± 0.1	1.04 ± 0.037	1.32 ± 0.16	1.46 ± 0.2	1.01 (active)
CC1=CC(C)C2(COC(c3cccnc3)OC2)C(C)C1 (centres undefined)	0.876 ± 0.067	0.788 ± 0.12	0.695 ± 0.065	0.967 ± 0.033	1.15 ± 0.18	1.1 ± 0.19	0.388 (inactive)
CNc1nc(Nc2ccc(C)c(C)c2)c2nccnc2n1	0.992 ± 0.063	1.03 ± 0.092	1.09 ± 0.09	0.992 ± 0.069	1.01 ± 0.19	1.22 ± 0.42	0.929 (active)
COC(=O)C1=C(C)NC2=C(C(=O)CC(C)(C)C2)C1c1ccc(OC)c(O)c1 (centres undefined)	1.02 ± 0.095	0.981 ± 0.055	1.01 ± 0.069	1.01 ± 0.077	1.13 ± 0.16	1.05 ± 0.065	1.01 (active)
O=C(C=Cc1ccc(O)cc1)c1ccc(O)cc1O	1.33 ± 0.36	1.09 ± 0.054	1.74 ± 0.12	0.305 ± 0.012	0.966 ± 0.1	0.81 ± 0.13	0.979 (active)
Cc1occc1C(=O)Nc1ccc(F)c(F)c1	1.07 ± 0.12	0.998 ± 0.16	1.11 ± 0.055	0.704 ± 0.042	1.07 ± 0.081	1.46 ± 0.14	0.927 (active)
CCOc1ccccc1OCCCCOc1cccc(Cl)c1	0.947 ± 0.15	1.04 ± 0.093	0.951 ± 0.084	0.956 ± 0.025	1.21 ± 0.15	1.23 ± 0.2	1 (active)
COc1ccc(C2C3=C(CC(c4ccccc4)CC3=O)Nc3ccccc3N2C(=O)C(C)C)cc1OC (centres undefined)	1.02 ± 0.089	1.05 ± 0.063	1.01 ± 0.071	1.02 ± 0.025	1.56 ± 0.21	1.2 ± 0.087	1.01 (active)
COC(=O)C1C(=O)C(=CNc2ccccc2C)C(=O)CC1(C)C (centres undefined)	1.07 ± 0.092	1.02 ± 0.075	1.03 ± 0.1	0.993 ± 0.049	1.12 ± 0.34	1.08 ± 0.2	1.03 (active)
CCOc1cccc2sc(N(CCCN(C)C)C(=O)c3ccc(Cl)s3)nc12.Cl	0.938 ± 0.042	1.06 ± 0.19	0.898 ± 0.12	0.747 ± 0.093	0.989 ± 0.26	0.954 ± 0.38	0.917 (active)
Cn1cnc2cc(NCc3nc4ccccc4n3C)ccc21	0.818 ± 0.065	1.03 ± 0.078	1.01 ± 0.039	0.955 ± 0.17	1.03 ± 0.15	1.03 ± 0.24	1 (active)
